Test [1] addresses Paired box protein Pax-6 (Homo sapiens) (UniProt P26367). In words: ATG_Pax6_CIS: Attagene CIS-FACTORIAL HepG2 Assay for human Paired Box 6 (PAX6) (AID 2282956). As to conditions: HepG2 CIS-FACTORIAL PAX6 reporter transcription, RNA readout; actives raise or lower the signal. In short, it runs like this: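 Transient MRTU transfection of HepG2 → compound exposure 24 h → TriZol RNA, oligo(dT) RT → PCR, 6-FAM primer extension, HpaI cut → capillary electrophoresis; activity fitted both directions against DMSO.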

The nature of test [2]: ATG_PXRE_CIS: Attagene CIS-FACTORIAL HepG2 Assay for human Pregnane X Receptor Element (PXRE) (AID 2282957). The conditions noted are these: HepG2 Attagene CIS-FACTORIAL PXRE reporter, mRNA; actives raise or lower the signal. A digest of the protocol:
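HepG2 cells transiently transfected with cis-regulated multiple reporter transcription units; endogenous factor activity measured as reporter mRNA 24 h after dosing. RT-PCR, fluorescent primer extension, HpaI digestion, capillary electrophoresis; bidirectional fit versus DMSO baseline.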

Test [3] can be described thus: ATG_PPRE_CIS: Attagene CIS-FACTORIAL HepG2 Assay for human Peroxisome Proliferator-activated Response Element (PPRE) (AID 2282958). The conditions noted are these: HepG2 PPRE cis-element reporter, Attagene transcription factor profiling; actives raise or lower the signal. A digest of the protocol:
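HepG2 cells are transiently transfected with multiplexed cis-promoter reporter units to report endogenous PPAR activity. After 24 h dosing, reporter mRNA is read by RT-PCR and capillary electrophoresis. Fitting is bidirectional against DMSO.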

Test [4] is described as follows: ATG_RORE_CIS: Attagene CIS-FACTORIAL HepG2 Assay for human RAR-related Orphan Receptor Element (RORE) (AID 2282959). As to conditions: HepG2 Attagene cis-factorial RORE reporter, mRNA; actives raise or lower the signal. A digest of the protocol:
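HepG2 cells carrying transiently transfected cis-regulated reporter units; RORE-driven reporter mRNA quantified 24 h post-dosing by RT-PCR, 6-FAM primer extension, HpaI digestion and capillary electrophoresis. Bidirectional fit versus DMSO.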

The nature of test [5]: ATG_Sox_CIS: Attagene CIS-FACTORIAL HepG2 Assay for human SRY-box transcription factor (SOX) (AID 2282960). As to conditions: HepG2 Attagene cis-factorial SOX reporter, mRNA; actives raise or lower the signal. A digest of the protocol: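 HepG2 cells transiently transfected with multiple cis-regulated reporter units, then dosed for 24 h. Reporter mRNA quantified by RT-PCR, fluorescent labelling, HpaI digestion and capillary electrophoresis; bidirectional fit versus DMSO.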

The target in test [6] is Transcription factor Sp1 (Homo sapiens) (UniProt P08047). Description: ATG_Sp1_CIS: Attagene CIS-FACTORIAL HepG2 Assay for human Specificity Protein 1 (Sp1) (AID 2282961). As to conditions: HepG2 Sp1 cis-reporter transcription, actives raise or lower the signal. In short, it runs like this:
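HepG2 cells transiently transfected with multiplexed cis-regulated reporter constructs, chemical exposure 24 h. Reporter mRNA quantified by RT-PCR with capillary electrophoresis; bidirectional fit relative to DMSO.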

Test [7] is described as follows: ATG_SREBP_CIS: Attagene CIS-FACTORIAL HepG2 Assay for human Sterol Regulatory Element Binding (SREBP) (AID 2282962). The conditions noted are these: HepG2 Attagene cis-factorial SREBP reporter, mRNA; actives raise or lower the signal. A digest of the protocol: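 Transfected HepG2 (cis-regulated reporter library, endogenous TFs) → compound 24 h → total RNA → oligo(dT) RT → reporter-specific PCR → FAM primer extension, HpaI cut → CE fluorescence. Fit bidirectional vs DMSO.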

The target in test [8] is Signal transducer and activator of transcription 3 (Homo sapiens) (UniProt P40763). In words: ATG_STAT3_CIS: Attagene CIS-FACTORIAL HepG2 Assay for human Signal Transducer and Activator of Transcription 3 (STAT3) (AID 2282963). As to conditions: HepG2, Attagene cis-factorial STAT3 reporter transcription; actives raise or lower the signal. A digest of the protocol:
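Transcript-level reporter assay. HepG2 transient MRTU transfection, 24 h exposure, fluorescence detection after RT-PCR and CE; DMSO baseline.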

A short description of test [9]: ATG_TA_CIS: Attagene CIS-FACTORIAL HepG2 Assay for human TA Basal Promoter (AID 2282964). As to conditions: HepG2 Attagene CIS-factorial TA basal promoter reporter; actives raise or lower the signal. In short, it runs like this: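 HepG2 cells transiently transfected with multiple reporter units under cis promoter elements, reporting endogenous transcription factor activity; this endpoint tracks the TA basal promoter as background control. Reporter mRNA after 24 h dosing measured by RT-PCR/capillary electrophoresis; bidirectional fits versus DMSO.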

Test [10] can be described thus: ATG_TCF_b_cat_CIS: Attagene CIS-FACTORIAL HepG2 Assay for human T-Cell-Factor with beta-catenin (TCF/b-cat) (AID 2282965). The conditions noted are these: HepG2 TCF/beta-catenin cis-reporter transcription, actives raise or lower the signal. A digest of the protocol: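 HepG2 cells transiently transfected with multiple cis-promoter-regulated reporter transcription units, so endogenous transcription factor activity is measured. Reporter mRNA read 24 hours after dosing by RT-PCR, fluorescent labelling and capillary electrophoresis; bidirectional fitting against DMSO.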

A short description of test [11]: ATG_TAL_CIS: Attagene CIS-FACTORIAL HepG2 Assay for human TAL Basal Promoter (AID 2282966).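 Further: background control endpoint measuring basal TAL promoter reporter mRNA not a specific factor.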 As to conditions: HepG2 Attagene cis-factorial TAL promoter reporter; actives raise or lower the signal. A digest of the protocol:
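HepG2 cells were transiently transfected with promoter-driven multiplexed reporter units and dosed for 24 h. Reporter mRNA was measured by RT-PCR with capillary electrophoresis fluorescence; bidirectional fits used DMSO as baseline, serving as a background control.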

The nature of test [12]: ATG_M_19_TRANS: Attagene TRANS-FACTORIAL HepG2 Assay for M19 Transcription Factor (Internal Marker) (AID 2282974; active means hit-call score of the fitted dose curve at least 0.9, where 1 is the maximum). The conditions noted are these: HepG2 Attagene TRANS-FACTORIAL M19 internal marker reporter. In short, it runs like this:
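HepG2 transiently transfected with GAL4-UAS multiplex reporter constructs, exposed 24 h; reporter RNA quantified by RT-PCR, 6-FAM labeling, HpaI digestion and capillary electrophoresis; internal background marker fitted upward versus DMSO.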

Test [13] is described as follows: ATG_GAL4_TRANS: Attagene TRANS-FACTORIAL HepG2 Assay for GAL4 (Internal Marker) (AID 2282976; active means hit-call score of the fitted dose curve at least 0.9, where 1 is the maximum). As to conditions: HepG2 Attagene TRANS GAL4 internal marker reporter. A digest of the protocol:
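HepG2 cells transiently transfected with multiplexed GAL4-UAS reporter constructs were dosed for 24 h. Reporter mRNA was measured by RT-PCR, 6-FAM primer extension, HpaI digestion and capillary electrophoresis, and gain of signal was fitted relative to DMSO.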

Test [14] is described as follows: ATG_VDRE_CIS: Attagene CIS-FACTORIAL HepG2 Assay for human Vitamin D Receptor Element (VDRE) (AID 2282968). As to conditions: HepG2 VDRE cis-reporter transcription, actives raise or lower the signal. A digest of the protocol:
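RT-PCR/CE readout of reporter mRNA; HepG2, transient transfection, 24 h dosing; DMSO baseline; bidirectional analysis.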

In test [15] the target is X-box-binding protein 1 (Homo sapiens) (UniProt P17861). Description: ATG_Xbp1_CIS: Attagene CIS-FACTORIAL HepG2 Assay for human X-box Binding Protein 1 (XBP1) (AID 2282972). As to conditions: HepG2 XBP1 cis-element reporter, Attagene multiplex; actives raise or lower the signal. In short, it runs like this: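 HepG2, transient MRTU transfection (cis-promoter driven), 24 h compound exposure. Total RNA → oligo(dT) RT → PCR → 6-FAM labeling → HpaI cut → CE. Bidirectional fit vs DMSO.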
Chain of X-box-binding protein 1 (Homo sapiens) (P17861 whole entry, looked up): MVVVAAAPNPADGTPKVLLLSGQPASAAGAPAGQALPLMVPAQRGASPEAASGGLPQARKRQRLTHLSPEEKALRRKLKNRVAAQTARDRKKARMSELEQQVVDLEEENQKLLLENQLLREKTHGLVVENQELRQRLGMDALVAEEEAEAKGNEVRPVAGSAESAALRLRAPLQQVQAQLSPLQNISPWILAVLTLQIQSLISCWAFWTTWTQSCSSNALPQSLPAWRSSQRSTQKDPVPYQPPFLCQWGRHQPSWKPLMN

Test [16] can be described thus: ATG_TGFb_CIS: Attagene CIS-FACTORIAL HepG2 Assay for human Transforming Growth Factor (TGF) (AID 2282967). As to conditions: HepG2 Attagene CIS TGFb reporter, mRNA transcription; actives raise or lower the signal. A digest of the protocol: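 HepG2 cells transiently transfected with cis-promoter-driven multiple reporter units measure endogenous TF activity; reporter mRNA quantified at 24 h by RT-PCR, FAM labeling, HpaI digestion and capillary electrophoresis. Bidirectional fit vs DMSO.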

The target of test [17] is Nuclear receptor subfamily 1 group I member 3 (Homo sapiens) (UniProt Q14994). In words: ATG_CAR_TRANS: Attagene TRANS-FACTORIAL HepG2 Assay for human Constitutive Androstane Receptor (CAR) (AID 2282969; active means hit-call score of the fitted dose curve at least 0.9, where 1 is the maximum;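 further: activators raise reporter mRNA above DMSO so AC50 marks induction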). As to conditions: HepG2 Attagene TRANS-FACTORIAL CAR reporter. A digest of the protocol:
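HepG2 cells transiently transfected with multiplexed GAL4-UAS reporter units expressing chimeric NR-Gal4 proteins; compound exposure 24 h. Reporter mRNA measured by RT-PCR, 6-FAM labelling, HpaI digestion and capillary electrophoresis; gain-of-signal fitted against DMSO baseline.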

For test [18], the target named is Estrogen receptor (Homo sapiens) (UniProt P03372). Description: ATG_ERa_TRANS: Attagene TRANS-FACTORIAL HepG2 Assay for human Estrogen Receptor alpha (ERa) (AID 2282970; active means hit-call score of the fitted dose curve at least 0.9, where 1 is the maximum). As to conditions: HepG2 Attagene TRANS ERa GAL4 reporter, mRNA. A digest of the protocol: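 HepG2 cells transiently transfected with multiplexed GAL4-UAS reporter units; ERa activity read via exogenous chimeric NR-Gal4 protein. After 24 hour compound exposure, reporter mRNA measured by RT-PCR with 6-FAM labelling and capillary electrophoresis; gain-of-signal fitted relative to DMSO.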
Chain of Estrogen receptor (Homo sapiens) (P03372 whole entry, looked up, the tested form may be a part): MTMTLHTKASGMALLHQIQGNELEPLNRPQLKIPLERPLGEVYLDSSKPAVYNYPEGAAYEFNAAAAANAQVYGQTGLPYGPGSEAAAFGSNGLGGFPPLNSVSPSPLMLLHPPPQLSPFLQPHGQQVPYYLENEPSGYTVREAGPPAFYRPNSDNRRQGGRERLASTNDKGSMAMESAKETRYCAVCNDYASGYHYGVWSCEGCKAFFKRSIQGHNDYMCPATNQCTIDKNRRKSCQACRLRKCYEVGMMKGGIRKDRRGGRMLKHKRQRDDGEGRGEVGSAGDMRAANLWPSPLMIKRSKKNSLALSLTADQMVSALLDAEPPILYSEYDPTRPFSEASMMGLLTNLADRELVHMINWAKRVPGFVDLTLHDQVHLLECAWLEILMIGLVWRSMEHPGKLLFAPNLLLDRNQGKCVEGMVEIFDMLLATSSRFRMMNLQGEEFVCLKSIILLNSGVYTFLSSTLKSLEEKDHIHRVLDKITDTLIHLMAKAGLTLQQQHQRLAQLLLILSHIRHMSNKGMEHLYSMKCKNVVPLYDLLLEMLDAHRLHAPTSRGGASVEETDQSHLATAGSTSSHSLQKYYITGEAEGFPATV

The target of test [19] is Estrogen-related receptor gamma (Homo sapiens) (UniProt P62508). Description: ATG_ERRg_TRANS: Attagene TRANS-FACTORIAL HepG2 Assay for human Estrogen-Related Receptor gamma (ERRg) (AID 2282977; active means hit-call score of the fitted dose curve at least 0.9, where 1 is the maximum;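 further: hits increase reporter signal over DMSO so potencies reflect activators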). The conditions noted are these: HepG2 Attagene TRANS reporter, ERRg transactivation. In short, it runs like this: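 HepG2 cells transiently transfected with multiplexed GAL4-UAS reporter units driven by chimeric NR-Gal4 proteins; 24 h exposure. Reporter mRNA quantified by RT-PCR, fluorescent labelling, HpaI digestion and capillary electrophoresis; gain of signal vs DMSO.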
Chain of Estrogen-related receptor gamma (Homo sapiens) (P62508 whole entry, looked up, the tested form may be a part): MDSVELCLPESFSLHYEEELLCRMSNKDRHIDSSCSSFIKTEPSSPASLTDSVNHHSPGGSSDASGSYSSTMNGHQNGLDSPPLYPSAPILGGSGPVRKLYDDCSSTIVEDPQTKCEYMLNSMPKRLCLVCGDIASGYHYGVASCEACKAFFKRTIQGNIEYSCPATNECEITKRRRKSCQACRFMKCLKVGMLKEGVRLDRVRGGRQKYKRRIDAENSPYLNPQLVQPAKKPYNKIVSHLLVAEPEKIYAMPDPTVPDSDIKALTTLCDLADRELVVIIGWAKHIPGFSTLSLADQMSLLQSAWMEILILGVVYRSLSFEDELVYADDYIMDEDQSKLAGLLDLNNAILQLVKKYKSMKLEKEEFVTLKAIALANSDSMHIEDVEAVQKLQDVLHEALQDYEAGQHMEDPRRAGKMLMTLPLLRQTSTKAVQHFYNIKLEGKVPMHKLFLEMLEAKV

Records with an inconclusive call do not appear. The source made the active and inactive calls. How the source made its calls, unless noted: active means hit-call score of the fitted dose curve at least 0.9, where 1 is the maximum; inactive means score below 0.9.

Results on 7 compounds are retold here after PubChem BioAssay (EPA / NIEHS).

Chain of Transcription factor Sp1 (Homo sapiens) (P08047 whole entry, looked up): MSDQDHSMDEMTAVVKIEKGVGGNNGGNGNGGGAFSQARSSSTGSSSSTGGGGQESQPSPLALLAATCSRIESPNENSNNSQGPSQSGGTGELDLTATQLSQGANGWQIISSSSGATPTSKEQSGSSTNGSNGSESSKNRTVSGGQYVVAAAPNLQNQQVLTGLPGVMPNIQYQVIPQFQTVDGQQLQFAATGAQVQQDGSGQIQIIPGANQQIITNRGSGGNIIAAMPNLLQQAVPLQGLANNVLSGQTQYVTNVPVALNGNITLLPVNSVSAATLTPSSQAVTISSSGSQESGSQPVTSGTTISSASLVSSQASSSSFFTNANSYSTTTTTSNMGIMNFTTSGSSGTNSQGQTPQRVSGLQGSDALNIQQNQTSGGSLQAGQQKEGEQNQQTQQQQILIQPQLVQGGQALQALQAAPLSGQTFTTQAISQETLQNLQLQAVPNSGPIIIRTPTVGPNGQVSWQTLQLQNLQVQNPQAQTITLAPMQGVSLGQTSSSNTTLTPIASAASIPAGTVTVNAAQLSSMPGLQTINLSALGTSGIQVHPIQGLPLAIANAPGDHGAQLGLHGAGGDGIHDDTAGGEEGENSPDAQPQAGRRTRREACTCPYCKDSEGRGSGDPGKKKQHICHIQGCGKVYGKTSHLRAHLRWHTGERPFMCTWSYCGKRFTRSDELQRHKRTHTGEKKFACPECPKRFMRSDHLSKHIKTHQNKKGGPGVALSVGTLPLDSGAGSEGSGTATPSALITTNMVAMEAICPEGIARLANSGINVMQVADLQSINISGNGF
Chain of Signal transducer and activator of transcription 3 (Homo sapiens) (P40763 whole entry, looked up): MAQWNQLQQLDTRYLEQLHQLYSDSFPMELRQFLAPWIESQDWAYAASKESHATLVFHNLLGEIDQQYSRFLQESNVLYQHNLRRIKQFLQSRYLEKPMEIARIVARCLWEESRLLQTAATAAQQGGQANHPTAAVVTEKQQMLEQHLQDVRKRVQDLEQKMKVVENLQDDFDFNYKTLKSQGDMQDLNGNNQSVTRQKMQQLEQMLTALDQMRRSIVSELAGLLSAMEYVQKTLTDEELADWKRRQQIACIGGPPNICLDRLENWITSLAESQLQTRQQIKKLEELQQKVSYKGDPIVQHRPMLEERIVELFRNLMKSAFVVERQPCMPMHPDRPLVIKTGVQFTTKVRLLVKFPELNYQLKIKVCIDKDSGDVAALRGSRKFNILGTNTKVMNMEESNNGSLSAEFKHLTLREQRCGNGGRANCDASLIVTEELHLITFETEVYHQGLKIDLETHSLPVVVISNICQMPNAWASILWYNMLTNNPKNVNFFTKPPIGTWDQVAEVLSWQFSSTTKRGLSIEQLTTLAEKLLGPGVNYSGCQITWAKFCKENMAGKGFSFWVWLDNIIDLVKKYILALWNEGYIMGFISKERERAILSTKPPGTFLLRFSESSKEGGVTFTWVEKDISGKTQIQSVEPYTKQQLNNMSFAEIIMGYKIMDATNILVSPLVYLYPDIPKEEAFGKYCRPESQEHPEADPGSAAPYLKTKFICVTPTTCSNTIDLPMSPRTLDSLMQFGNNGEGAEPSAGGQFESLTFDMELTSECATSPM
Chain of Paired box protein Pax-6 (Homo sapiens) (P26367 whole entry, looked up): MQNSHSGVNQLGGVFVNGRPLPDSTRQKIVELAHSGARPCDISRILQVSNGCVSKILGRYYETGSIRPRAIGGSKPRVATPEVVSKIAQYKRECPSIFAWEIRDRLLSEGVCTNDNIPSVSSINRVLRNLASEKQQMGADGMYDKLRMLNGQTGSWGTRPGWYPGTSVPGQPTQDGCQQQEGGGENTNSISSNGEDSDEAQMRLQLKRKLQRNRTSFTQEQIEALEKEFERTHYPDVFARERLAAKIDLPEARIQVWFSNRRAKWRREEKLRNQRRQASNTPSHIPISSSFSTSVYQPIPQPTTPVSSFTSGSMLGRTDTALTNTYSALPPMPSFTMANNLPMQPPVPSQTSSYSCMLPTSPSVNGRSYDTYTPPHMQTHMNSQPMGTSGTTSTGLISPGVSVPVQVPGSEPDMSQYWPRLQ
Chain of Nuclear receptor subfamily 1 group I member 3 (Homo sapiens) (Q14994 whole entry, looked up, the tested form may be a part): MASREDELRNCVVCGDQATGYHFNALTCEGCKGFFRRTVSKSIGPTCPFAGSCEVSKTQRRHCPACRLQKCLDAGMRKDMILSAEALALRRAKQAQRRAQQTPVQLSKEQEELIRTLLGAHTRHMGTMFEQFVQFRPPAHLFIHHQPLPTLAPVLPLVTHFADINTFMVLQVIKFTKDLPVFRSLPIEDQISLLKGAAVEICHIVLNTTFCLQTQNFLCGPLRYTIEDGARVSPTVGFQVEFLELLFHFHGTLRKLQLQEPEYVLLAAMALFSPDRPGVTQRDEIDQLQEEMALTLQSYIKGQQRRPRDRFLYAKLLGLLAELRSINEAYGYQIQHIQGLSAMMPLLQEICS

As to `Clc1ccc(Cl)c(Cl)c1Cl`, the compound was called inactive in [1], in [2], in test [3], in test [4], in [5] and in [6]. Also, the outcome in test [7], in [8], in test [9], in [10], in test [11] and in test [12] was inactive. Also, in test [13], the compound was classed as inactive.
Regarding `C=C(C)C(=O)NCCCN(C)C`, the compound was classed as inactive in test [1], in test [2], in [3], in test [4], in test [5] and in [6]. Further, the outcome in [7], in test [8], in test [10], in [11], in [14] and in [15] was inactive. Besides, the call in test [13] was inactive.
Consider `CC(O)C(C)O` (stereo not given), for which the call in [1], in test [2], in [3], in test [4], in test [5] and in [6] was inactive. Moreover, the compound was classed as inactive in test [8], in [9], in test [10], in test [11], in test [16] and in [14]. Moreover, the result in test [15], in test [12] and in test [13] was inactive.
For the compound `CC(=O)c1c(C)cc(C(C)(C)C)cc1C`, the result in test [1], in test [3], in test [4], in test [5], in test [6] and in test [7] was inactive. Also, the call in test [8], in [10], in test [11], in test [16], in test [14] and in test [17] was inactive. The call in [15] was inactive. Moreover, the AC50 in [2] was 27.1 µM (active).
Consider `COc1cc2ncnc(Nc3cccc(Cl)c3)c2cc1OC`, for which the AC50 in [1] is 25 µM (active); in test [9] it was 9.84 µM (active); in [10] it was 6.77 µM (active); in test [11] it was 13.4 µM (active); in test [14] it was 12.7 µM (active); in [15] it was 8.13 µM (active). Besides, the outcome in test [2], in test [3], in [4], in test [5], in test [6] and in [8] was inactive. In addition, the compound was classed as inactive in test [16], in test [18] and in test [13].
With `CN(C)CCOCCN(C)C`, the call in [1], in [2], in test [3], in [4], in [5] and in test [7] was inactive. Moreover, the outcome in test [8], in test [9], in test [10], in test [11], in [16] and in [14] was inactive. Further, the outcome in [17], in test [15], in test [12] and in test [19] was inactive.
With `CC(=O)[C@H]1CC[C@H]2[C@@H]3CC=C4C[C@@H](O)CC[C@]4(C)[C@H]3CC[C@]12C`, the compound was classed as inactive in test [1], in test [3], in [4], in test [5], in [6] and in test [7]. For the same compound, the compound was classed as inactive in test [8], in test [9], in test [11] and in test [15]. For the same compound, the AC50 is 3.37 µM (active) in [2], 52.8 µM (active) in test [10], 22.6 µM (active) in test [14] and 1.32 µM (active) in [18].

Broadly, the AC50 is the midpoint of the concentration-response curve, whichever way the signal moves.
